# PubChem BioAssay
# Activity calls are given as the source filed them. Unless noted, how the calls were made is not given here.
# Key:
# [1] = kinase inhibitors against Plasmodium liver-stage infection, cell-based, known kinase inhibitor set, luminescence, hepatoma host viability (AID 624392); conditions: Plasmodium liver stage in hepatoma cells, luciferase luminescence, concentration not given here; liver cell % of control: measured here: host liver cell viability; parasite % of control: stronger effect = lower value;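 further: infected cells incubated roughly two days before readout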
# [2] = modulators of glucocorticoid suppression of NF-kB, cell-based, luciferase, IL-1B stimulus, dexamethasone (AID 624486); conditions: NF-kB luciferase reporter, IL-1B + dexamethasone, luminescence; percent of negative control (+Dex): actives lie on both sides, concentration not given here; z-score: measured here: IL-1B alone, no Dex;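 on percent of negative control (+Dex): 100% = mean signal of vehicle control wells on the plate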
# [3] = kinase inhibitors altering Pseudomonas killing of worms, whole organism (AID 651566);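 further: tested at 14 µM; sign flipped so higher z means a lower ratio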; conditions: C. elegans killed by P. aeruginosa, survival ratio
# [4] = activators of macrophage pro-inflammatory response, cell-based, murine, luminescence (AID 652131); conditions: murine macrophage pro-inflammatory reporter, stronger effect = higher value
# [5] = target: Cellular tumor antigen p53 (Homo sapiens) (UniProt P04637); assay: kinase inhibitors altering GFP-p53 stability in HPV16-positive cells, imaging, known kinase inhibitor set, EGFP/DsRed ratio (AID 1053116); conditions: stronger effect = higher value; EGFP object count: measured here: GFP-p53 positive objects count;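 further: cells exposed to compounds for 24 h at 37 °C before reading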
# [6] = IRF3 reporter activation in THP-1 macrophages, cell-based, PMA-stimulated THP-1, luminescence (AID 1053176); conditions: PMA-differentiated THP-1, IRF3 reporter luminescence; stronger effect = higher value
# [7] = survival rescue of mitochondrial mutant cells in low glucose, primary screen, MELAS cybrids, Rieske KO mouse fibroblasts, CellTiter-Glo (AID 1508586;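 active means mean z-score across replicates of 1.96 or higher in either the MELAS or the Rieske mutant cell line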;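 further: z relative to plate mean and SD of compound and empty wells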)
# [8] = MELAS cybrid survival, CellTiter-Glo 48 h, stronger effect = higher value
# [9] = Rieske KO mouse fibroblast survival, CellTiter-Glo 72 h
# Cellular tumor antigen p53 (Homo sapiens), sequence (P04637 whole entry, looked up): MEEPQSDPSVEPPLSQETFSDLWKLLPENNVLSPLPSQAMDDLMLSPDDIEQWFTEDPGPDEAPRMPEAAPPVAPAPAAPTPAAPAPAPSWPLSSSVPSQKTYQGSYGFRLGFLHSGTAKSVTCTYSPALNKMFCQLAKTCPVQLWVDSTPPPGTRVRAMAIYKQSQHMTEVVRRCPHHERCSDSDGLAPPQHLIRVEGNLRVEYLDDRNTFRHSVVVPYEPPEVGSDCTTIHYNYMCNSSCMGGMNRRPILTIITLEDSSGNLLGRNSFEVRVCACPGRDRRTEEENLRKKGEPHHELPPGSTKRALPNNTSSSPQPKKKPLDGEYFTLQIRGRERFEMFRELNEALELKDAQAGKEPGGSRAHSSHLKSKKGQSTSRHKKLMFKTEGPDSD
SMILES,liver cell % of control [1] [%],parasite % of control [1],percent of negative control (+Dex) [2],z-score [2],z-score [3],z-score [4],EGFP object count [5],EGFP/DsRed ratio [5],fraction signal [6],"z-score [7, 8]","z-score [7, 9]"
N#Cc1cccc(Nc2nccc(-c3cnn4ncccc34)n2)c1,128,19.1% (inactive),2% (active),-9.25,0.415 (inactive),-1.79 (inactive),1,0.00226 (inactive),-0.013 (inactive),0.321 (inactive),1.44
COc1cc(/C=N/Nc2ncnc3[nH]ncc23)ccc1O,81.7,96.9% (inactive),87.5% (inactive),-0.055,0.42 (inactive),-0.354 (inactive),2.5,0.119 (inactive),0.001 (inactive),0.451 (inactive),-0.093
CNC(=O)c1ncccc1Nc1nc(Nc2cc3c(cc2OC)CCCN3C(=O)CN(C)C)nc2[nH]ccc12,91.6,670% (inactive),99.5% (inactive),0.22,0.02 (inactive),0.337 (inactive),3,0.0957 (inactive),-0.01 (inactive),6.01 (active),11.9
CCCN1CCC(c2ccc(Nc3nc(Nc4cc(F)ccc4C(N)=O)c4cc[nH]c4n3)c(OC)c2)CC1,73,355% (inactive),72% (inactive),-1.46,0.62 (inactive),-0.577 (inactive),22.5,0.237 (inactive),-0.0085 (inactive),-0.472,7.31
CNC(=O)c1cncc(/C=C/c2ccccc2Cl)c1,165,16.8% (inactive),109% (inactive),0.82,-0.36 (inactive),1.43 (inactive),6.5,0.185 (inactive),0.0005 (inactive),1.56 (inactive),-0.00226
COc1c(C(N)=O)cc(-c2ccc(Cl)cc2)cc1-c1ccc(S(N)(=O)=O)cc1,100,180% (inactive),90.5% (inactive),0.135,-0.43 (inactive),0.956 (inactive),4,0.128 (inactive),-0.003 (inactive),0.239 (inactive),0.0436
CN(C)c1ccc2[nH]c(O)c(C=Nc3ccc(S(N)(=O)=O)cc3)c2c1,88.2,103% (inactive),93% (inactive),0.245,0.065 (inactive),0.675 (inactive),6.5,0.209 (inactive),-0.008 (inactive),1.57 (inactive),-0.102
CS(=O)(=O)Nc1ccc(-c2cc(-c3ccccc3)cc(C(N)=O)c2N)cc1,89.1,126% (inactive),88% (inactive),-0.23,1.28 (inactive),-1.08 (inactive),2,0.102 (inactive),-0.0055 (inactive),0.927 (inactive),0.162
COc1ccc(-c2nn3ncccc3c2-c2ccnc(Nc3ccc(F)c(F)c3)n2)cc1,177,16.9% (inactive),75.5% (inactive),-0.785,1.61 (inactive),-0.312 (inactive),4.5,0.039 (inactive),0.0025 (inactive),1.01 (inactive),-0.0344
COc1cc(C)c(N(C)C(=O)CN(C)C)cc1Nc1nc(Nc2cccc(F)c2C(N)=O)c2cc[nH]c2n1,71.5,391% (inactive),110% (inactive),0.76,0.1 (inactive),0.717 (inactive),5,0.2 (inactive),-0.0115 (inactive),3.65 (active),1.35
CCOc1ccc2c(-c3ccnc(Nc4cccc(C(F)(F)F)c4)n3)cnn2n1,69.9,174% (inactive),78% (inactive),0,0.335 (inactive),-0.613 (inactive),10,0.229 (inactive),0.0035 (inactive),-0.0749 (inactive),-0.0737
NCc1ccc(-c2nc(-c3ccc(Cl)c(O)c3)c(-c3ccncc3)[nH]2)cc1,94.8,77.4% (inactive),91.5% (inactive),-0.18,1.2 (inactive),-0.414 (inactive),2,0.0758 (inactive),0.0015 (inactive),0.156 (inactive),-0.269
O=C1NC(=O)C(c2cccc(Cl)c2)=C1Nc1ccc(Cl)c(C(=O)O)c1,102,122% (inactive),96.5% (inactive),0.205,-0.33 (inactive),-0.043 (inactive),2.5,0.103 (inactive),0 (inactive),-0.755 (inactive),-0.327
NS(=O)(=O)c1ccc(N=Nc2c(O)[nH]c3ccc(-c4cnco4)cc23)cc1,87.3,140% (inactive),104% (inactive),0.22,-0.29 (inactive),3.29 (inactive),10,0.401 (inactive),0.0025 (inactive),0.293 (inactive),-0.0502
CC(=O)NCc1cccc(C#Cc2cncnc2Nc2ccc(OCc3cccc(F)c3)c(Cl)c2)c1,86.2,90.8% (inactive),77% (inactive),-1.32,0.19 (inactive),-0.99 (inactive),5.5,0.157 (inactive),0.004 (inactive),0.0992 (inactive),-0.0459
Cc1ccc(NC(=O)c2ccnc(N3CCCC3)c2)cc1-c1ccc(C(=O)NCC2CC2)cc1,90.4,91.3% (inactive),104% (inactive),0.86,-0.79 (inactive),-0.27 (inactive),6,0.0951 (inactive),-0.0005 (inactive),-0.285 (inactive),-0.118
Fc1ccc(-c2nn3ccccc3c2-c2ccncc2)cc1,99.4,91.2% (inactive),90% (inactive),0.26,-0.5 (inactive),-0.011 (inactive),4.5,0.0996 (inactive),0.0045 (inactive),0.183 (inactive),-0.338
CCCN(CCS(C)(=O)=O)Cc1ccc(-c2ccc3ncnc(Nc4ccc(OCc5cccc(F)c5)c(Cl)c4)c3c2)o1,100,108% (inactive),74.5% (inactive),-1.22,1.21 (inactive),1.79 (inactive),4.5,0.083 (inactive),-0.0115 (inactive),-0.517 (inactive),-0.151
O=S(=O)(CCOCc1ccc(-c2ccc3ncnc(Nc4ccc(OCc5cccc(F)c5)c(Cl)c4)c3c2)o1)c1ccccc1,105,111% (inactive),78% (inactive),-1.27,-1.41 (inactive),-0.482 (inactive),2,0.0356 (inactive),-0.003 (inactive),-0.647 (inactive),-0.248
CCN1CCC(CC(=O)Nc2n[nH]c3nc(-c4cccs4)c(Br)cc23)CC1,76.8,72.5% (inactive),88% (inactive),-0.195,0.735 (inactive),-0.532 (inactive),8.5,0.138 (inactive),0.006 (inactive),0.148 (inactive),-0.143
COc1ccc(-c2nn3ncccc3c2-c2ccnc(Nc3ccc4c(c3)OCCO4)n2)cc1,172,12.5% (active),79% (inactive),-1.21,1.58 (inactive),-0.248 (inactive),1.5,0.0413 (inactive),0.0025 (inactive),0.896 (inactive),0.839
O=C(Nc1n[nH]c2nc(-c3ccc(O)cc3)c(Br)cc12)C1CC1,74.6,71% (inactive),206% (active),0.485,0.105 (inactive),-1.27 (inactive),2.5,0.0391 (inactive),-0.013 (inactive),7.51 (active),-0.202
C[C@@H](Oc1cc(-n2cnc3ccc(OCC4CCN(C)CC4)cc32)sc1C(N)=O)c1ccccc1Cl,73.4,117% (inactive),104% (inactive),-0.185,-0.885 (inactive),-2.53 (inactive),7,0.174 (inactive),-0.009 (inactive),-0.19 (inactive),0.83
c1ccc(-c2nc3n(c2-c2ccc4c(c2)OCO4)CCC3)nc1,103,16.7% (inactive),102% (inactive),0.295,1.04 (inactive),4.3 (inactive),6,0.172 (inactive),-0.003 (inactive),-1.04 (inactive),0.741
Cc1ccc(C(=O)NC2CCC2)cc1-c1ccc(C(=O)NCC2CC2)cc1,104,116% (inactive),98.5% (inactive),1.36,0.425 (inactive),-0.285 (inactive),2,0.0763 (inactive),-0.002 (inactive),-0.173 (inactive),-0.404
COC(=O)Nc1nc2ccc(Oc3ccc(NC(=O)Nc4ccccc4)cc3)cc2[nH]1,96.2,260% (inactive),112% (inactive),1.13,0.065 (inactive),0.608 (inactive),17.5,0.664 (inactive),-0.0025 (inactive),-0.73 (inactive),-0.00674
